Bioassay records from PubChem BioAssay.
Anthrax LF inh2: inhibitors of Bacillus anthracis lethal factor protease. P15917. multiplex microsphere protease cleavage assay, LF. inhibition, % at 10 µM. 360,000 tested, 0.12% active; note: plate controls were buffer without enzyme for full effect and enzyme alone for no effect
BoNT F protease: BoNT F light chain protease inhibition; 360,000 tested, 0.22% active; Multiplex microsphere protease cleavage assay, flow cytometry; inhibition, % at 10 µM; in the data active = inhibition above about 35%, passing the limit was not always enough; inconclusive = no clear call, values can overlap the other calls; note: plate controls were buffer without enzyme for full effect and enzyme alone for no effect
Autofluor counter: compound fluorescence in toxin protease inhibitor counterscreen; AID 624483; compound autofluorescence counterscreen, microsphere flow cytometry; active compounds read high; fluorescence intensity (test concentration not listed); 360,000 tested, 3.1% active; in the data active = fluorescence intensity above about 16000; inconclusive = no clear call, values can overlap the other calls
PriA SSB inh: K. pneumoniae PriA-SSBct interaction inhibition; AlphaScreen SSBct-PriA binding, biotinylated peptide; inhibition, % at 33 µM; 430,000 tested, 0.6% active; in the data active = inhibition mostly above about 37%, no sharp cut-off; inactive = mostly below about 20%;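 note: plate controls were negative control peptide for no effect and reference peptide for full effect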
BoNT-A LC inh2: blocks Botulinum neurotoxin A light chain protease. inhibition, % at 10 µM. 360,000 tested, 0.17% active. AID 588499. multiplex microsphere protease substrate cleavage, flow cytometry; note: plate controls were buffer without enzyme for full effect and enzyme alone for no effect
Starred values were filed as active, the others as inactive; ? = inconclusive; · = no result given. This is a sample that favours compounds with a hit; in the whole collection about 3.1% have one here. Cut-off read from the data, not from the text of the source, unless noted: active = inhibition above about 30%; inconclusive = no clear call, values can overlap the other calls; inactive = below that.

SMILES | Anthrax LF inh2 | BoNT F protease | Autofluor counter | PriA SSB inh | BoNT-A LC inh2
CS(=O)(=O)N1CCN(c2ccc([N+](=O)[O-])c(N3CCCC3)c2)CC1 | · | · | · | 57* | ·
COc1ccc(Cl)cc1C(=O)NCCc1cc2c(C)ccc(C)c2[nH]c1=O | · | · | · | 5 | ·
CCOC(=O)N1CCN(C(=O)CCc2c(C)nc3c(c(C)nn3-c3ccc(C)c(C)c3)c2C)CC1 | -8 | -4 | 20186* | -5 | -1
CC(=O)c1cc(NC(=O)c2cccc(C(F)(F)F)c2)c(=O)oc1C | 3 | 2 | 4376 | -12 | 0
CN1OC[C@@H]2CN(Cc3ccc4c(c3)OCO4)[C@H](c3ccc(N4CCCCC4)cc3)C[C@@H]21 | -22 | 15 | 23460* | · | -15
O=C1c2cccnc2C(O)N1C1CCCCC1 (stereo unspecified) | -1 | -4 | 23226* | -5 | -3
O=C(Nc1nc(CCC(=O)N2CCc3ccccc32)cs1)c1ccco1 | · | · | · | -7 | ·
O=C1N=C(N2CCCCC2)S/C1=C/c1cccc([N+](=O)[O-])c1 | · | · | · | -16 | ·
CCCC(=O)Nc1ccc(S(=O)(=O)NCCCn2ncccc2=O)cc1 | · | · | · | -7 | ·
CCn1c(=O)cc(SCC(=O)NCCCN2CCN(c3ccc(F)cc3)CC2)c2ccccc21 | 0 | 1 | 20024* | -3 | 2
O=C(Nc1ccc(F)cc1)c1cnc(-c2ccccc2)nc1-c1ccccc1 | -8 | 8 | 18660* | -7 | ?
O=C(OCCCN=C1NS(=O)(=O)c2ccccc21)c1ccc(F)cc1 | -2 | 1 | 11704 | -4 | 0
Cc1c(OC(C)C(=O)N2C[C@H]3C[C@H](C2)c2cccc(=O)n2C3)ccc2c3c(c(=O)oc12)CCC3 (stereo partly specified) | · | · | · | -2 | ·
COc1ccc(C(=O)Nc2cc(C(C)=O)c(C)oc2=O)cc1 | -14 | 0 | 4373 | -1 | 0
O=C(COC(=O)Cc1ccccc1)Nc1ncc(Cl)cc1Cl | 0 | -7 | 3757 | -1 | 0
CC(C)C1Cc2c(sc(NC(=S)NC(=O)c3ccccc3)c2C#N)CO1 (stereo unspecified) | 3 | -9 | 2558 | 0 | -1
C=CCn1c(CNC(=O)c2cccs2)nnc1SCC(=O)Nc1ccc(C(=O)O)cc1 | -5 | 0 | 19549* | 7 | ?
CCCOc1cc(C)c(S(=O)(=O)NCCOC)cc1C | -1 | -7 | 21763* | 0 | -7
COc1ccccc1N1CCN(c2cc(N3CCCC3)nc(C)n2)CC1 | -6 | -5 | 6690 | 4 | 0
Cc1cc(NC(=O)CSc2nnc(-c3ccco3)n2Cc2ccco2)no1 | -10 | 3 | 19201* | -6 | 1
Cc1nn(-c2ccccc2)c2c1C1(C(=O)N(C)c3ccccc31)C(C#N)=C(N)O2 (stereo unspecified) | -6 | -1 | 9741 | 2 | 0
COC(=O)[C@H](CCSC)NC(=O)Nc1ccc(C(C)C)cc1 | -11 | -30 | 9999 | -10 | -3
COC(=O)CN1C(=O)C2(C(C#N)=C(N)Oc3ccccc32)C2=C1CC(C)(C)CC2=O (stereo unspecified) | -3 | 3 | 22010* | -4 | 2
O=C(NCCc1ncc(-c2cccs2)[nH]1)c1cc2ccccc2o1 | · | · | · | -3 | ·
OCCCNc1ncnc2sc3c(c12)CCN(Cc1ccccc1)C3 | -24 | ? | 7833 | -7 | 35*
SMILES | Anthrax LF inh2 | BoNT F protease | Autofluor counter | PriA SSB inh | BoNT-A LC inh2
O=C(Nc1ccc(N2CCN(C(=O)c3ccccc3)CC2)cc1)c1cccs1 | -2 | 5 | 3689 | -9 | 2
CC(=O)Nc1cccc(NC(=O)CSc2nc(CC(=O)Nc3ccc(C)c(F)c3)cs2)c1 | · | · | · | -1 | ·
COc1cccc(NS(=O)(=O)c2ccc(NC(C)=O)cc2)c1 | 2 | 1 | 23977* | -5 | ?
COC(=O)C1=C(NC(=O)c2ccccc2I)CCS1 | · | · | · | 51* | ·
Cc1ccc(-c2nnc3c4ccccc4c(C)nn23)cc1S(=O)(=O)N1CCN(C)CC1 | -6 | 2 | 20956* | -17 | ?
CCOc1cc(Nc2ccc(NC(=O)Nc3cccc(Cl)c3)cc2)nc(C)n1 | · | · | · | 8 | ·
C=C(C)C1CC=C(C)/C(=N/NC(=O)COc2cccc(C)c2)C1 (stereo unspecified) | -3 | -8 | 17668* | · | -3
O=C(COc1ccc2ccccc2c1)NNC(=O)Cc1ccccc1 | 3 | 2 | 2037 | -13 | 0
CN(C)c1ccc(CCCNC(=O)c2ccccc2F)cc1 | · | · | · | 12 | ·
c1ccc(CNc2ncnc3c2oc2ccccc23)nc1 | -4 | -1 | 22122* | 9 | ?
O=C(Nc1ccc(Br)cc1Cl)c1cnccn1 | -3 | -7 | 17512* | -13 | ?
Cc1cc(C(=O)CSc2nnc(-c3ccccc3)n2C)c(C)n1C | -13 | -3 | 22200* | -10 | 0
COc1ccc(NS(=O)(=O)c2c(C)cc(C)cc2C)cc1 | -5 | -4 | 3419 | 5 | -1
COCCSc1ccccc1C(=O)Nc1nnc(COC)s1 | 1 | 1 | 23162* | -10 | 0
O=c1c(CN2CCN(Cc3ccccc3)CC2)coc2ccc(Cl)cc12 | -11 | 8 | 19830* | -15 | 9
CCOC(=O)CSc1nnc(C)c(=O)[nH]1 | -2 | -6 | 2981 | 3 | 0
CCCCCCOc1ccc(CN2CCN(C)CC2)cc1 | -2 | -4 | 24568* | -19 | ?
COc1ccc(CCNC2CC(=O)N(C)C2=O)cc1OC (stereo unspecified) | -2 | -2 | 24224* | 10 | -2
COCCCn1c(=S)[nH]c2ccc(N3CCOCC3)cc2c1=O | 0 | 7 | 18662* | -14 | 6
COc1cccc(CNC(=O)CSc2nnc3ccc(-c4ccc5c(c4)OCO5)nn23)c1 | · | · | · | -13 | ·
Cc1ccsc1CNn1cnnc1SCc1ccc(Cl)cc1 | 0 | -7 | 23748* | -16 | -4
COc1ccc(OC)c(NC(=O)Cn2nc(SC)c(S(=O)(=O)c3ccc(C)cc3)c2N)c1 | · | · | · | -6 | ·
Cc1nc(-c2cccc(NC(=O)c3cnn4c3OCCC4)c2)cs1 | · | · | · | -8 | ·
Cc1cc(C(=O)N2CCN(Cc3ccc4c(c3)OCO4)CC2)cs1 | -2 | -6 | 25075* | -1 | -5
COc1cccc(-c2nnc(NC(=O)CCSc3ccc(Cl)cc3)o2)c1 | · | · | · | -4 | ·
SMILES | Anthrax LF inh2 | BoNT F protease | Autofluor counter | PriA SSB inh | BoNT-A LC inh2
CCCCOc1ccc(C(=O)NCc2ccc3c(c2)cc(C)n3C)cc1 | · | · | · | -12 | ·
Cc1ccc(Cl)cc1N(Cc1ccc(C(=O)NCc2cccnc2)cc1)S(=O)(=O)c1ccccc1 | 0 | 2 | 22366* | 0 | ?
O=C(Nc1nc(-c2ccccn2)cs1)c1ccco1 | 2 | -15 | 4917 | 49* | -3
Cc1ccc(N(C(C)C(=O)N2CCCCC2)S(C)(=O)=O)cc1C (stereo unspecified) | 2 | 4 | 22154* | -17 | 2
COCc1nnc(NC(=O)CSc2ccccc2)s1 | 0 | -1 | 22373* | -4 | 0
CCCCOC(=O)c1ccc(N2C=C(C#N)S(=O)(=O)c3ccc(Cl)cc32)cc1 | · | · | · | -6 | ·
O=C(COc1cccc(C(F)(F)F)c1)NCCCN1CCCC1=O | 3 | 0 | 16354* | -11 | ?
